Legend:
Experiment in all cases: DAPPL (digital affinity profiling via proximity ligation, sequencing); 10 mM Tris-HCl pH 7.5, 50 mM NaCl, 1 mM DTT, 4% glycerol, room temperature, 30 min; GST-TFs on glutathione beads, 16-mer random dsDNA library, 0.1% formaldehyde crosslink after washing; high values mean tight binding
FEV = target: T1, FEV (Homo sapiens, UniProt Q99581 1-238); conditions: protein: recombinant; tags: N-terminal GST; dsDNA, one strand shown
T1 sequence: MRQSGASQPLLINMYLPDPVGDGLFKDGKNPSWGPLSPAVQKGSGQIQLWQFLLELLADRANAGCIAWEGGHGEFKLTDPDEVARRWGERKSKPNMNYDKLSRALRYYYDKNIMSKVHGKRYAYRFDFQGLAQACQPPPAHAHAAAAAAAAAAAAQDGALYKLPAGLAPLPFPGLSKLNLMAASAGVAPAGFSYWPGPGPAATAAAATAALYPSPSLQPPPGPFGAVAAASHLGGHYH
Outline: (§1)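 Binding signal is each hexamer's read frequency for a factor divided by its frequency in the tag-only sample. The factors were GST-fused human transcription factors from yeast, captured on glutathione beads, DNA-barcoded and pooled with that sample. Pools were incubated with 200 nmole of a random double-stranded 16-mer DNA library in Tris/NaCl/DTT/glycerol buffer at room temperature for 30 min, then washed, crosslinked with 0.1% formaldehyde, proximity-ligated with BsaI/T4 ligase (1 h, 37 °C), PCR-amplified and sequenced on an Illumina NextSeq500.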

ETV5 = ETV5 (Homo sapiens, UniProt P41161 1-510); conditions: protein: recombinant; tags: N-terminal GST; dsDNA, one strand shown
Chain of ETV5 (P41161 whole entry): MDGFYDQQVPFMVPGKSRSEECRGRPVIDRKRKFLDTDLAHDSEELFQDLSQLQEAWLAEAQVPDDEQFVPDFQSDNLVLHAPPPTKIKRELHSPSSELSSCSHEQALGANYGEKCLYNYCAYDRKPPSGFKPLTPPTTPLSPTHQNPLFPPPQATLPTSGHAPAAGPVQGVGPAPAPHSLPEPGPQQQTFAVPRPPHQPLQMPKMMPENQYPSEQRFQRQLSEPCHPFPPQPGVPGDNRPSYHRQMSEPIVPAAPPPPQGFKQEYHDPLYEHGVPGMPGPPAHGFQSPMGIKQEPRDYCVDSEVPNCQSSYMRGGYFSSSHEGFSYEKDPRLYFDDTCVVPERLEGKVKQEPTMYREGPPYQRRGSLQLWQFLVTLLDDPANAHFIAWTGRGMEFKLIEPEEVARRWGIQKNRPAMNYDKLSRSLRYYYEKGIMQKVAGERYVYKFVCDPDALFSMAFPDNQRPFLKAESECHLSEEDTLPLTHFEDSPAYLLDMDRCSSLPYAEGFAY
Outline: as §1

HSF1 = HSF1 (Homo sapiens, UniProt Q00613 1-529); conditions: protein: recombinant; tags: N-terminal GST; chain copies: 3; dsDNA, one strand shown
Chain of HSF1 (Q00613 whole entry): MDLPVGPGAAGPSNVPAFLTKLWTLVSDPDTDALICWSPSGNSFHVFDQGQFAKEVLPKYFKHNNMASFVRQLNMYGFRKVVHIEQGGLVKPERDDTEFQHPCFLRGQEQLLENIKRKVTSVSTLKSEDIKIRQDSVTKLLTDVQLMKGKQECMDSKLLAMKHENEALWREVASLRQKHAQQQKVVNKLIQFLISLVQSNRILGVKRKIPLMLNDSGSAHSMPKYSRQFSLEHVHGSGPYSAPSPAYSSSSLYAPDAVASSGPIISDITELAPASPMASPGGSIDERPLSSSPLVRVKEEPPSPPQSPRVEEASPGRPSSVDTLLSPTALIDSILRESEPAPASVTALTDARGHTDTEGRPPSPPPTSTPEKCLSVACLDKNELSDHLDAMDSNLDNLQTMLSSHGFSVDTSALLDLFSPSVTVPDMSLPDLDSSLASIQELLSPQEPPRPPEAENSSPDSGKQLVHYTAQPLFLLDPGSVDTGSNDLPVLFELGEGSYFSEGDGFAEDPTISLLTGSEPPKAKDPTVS
Outline: as §1

SPIC = target: T2, SPIC (Homo sapiens, UniProt Q8N5J4 1-248); conditions: protein: recombinant; tags: N-terminal GST; dsDNA, one strand shown
T2 sequence: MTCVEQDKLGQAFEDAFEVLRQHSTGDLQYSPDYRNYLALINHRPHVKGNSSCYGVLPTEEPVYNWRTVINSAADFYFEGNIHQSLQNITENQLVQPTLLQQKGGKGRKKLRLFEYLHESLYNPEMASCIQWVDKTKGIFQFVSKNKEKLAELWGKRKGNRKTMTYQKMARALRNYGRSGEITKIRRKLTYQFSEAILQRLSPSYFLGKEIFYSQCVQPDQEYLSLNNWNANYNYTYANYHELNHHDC
Outline: as §1

ELF4 = ELF4 (Homo sapiens, UniProt Q99607 1-663); conditions: protein: recombinant; tags: N-terminal GST; dsDNA, one strand shown
Chain of ELF4 (Q99607 whole entry): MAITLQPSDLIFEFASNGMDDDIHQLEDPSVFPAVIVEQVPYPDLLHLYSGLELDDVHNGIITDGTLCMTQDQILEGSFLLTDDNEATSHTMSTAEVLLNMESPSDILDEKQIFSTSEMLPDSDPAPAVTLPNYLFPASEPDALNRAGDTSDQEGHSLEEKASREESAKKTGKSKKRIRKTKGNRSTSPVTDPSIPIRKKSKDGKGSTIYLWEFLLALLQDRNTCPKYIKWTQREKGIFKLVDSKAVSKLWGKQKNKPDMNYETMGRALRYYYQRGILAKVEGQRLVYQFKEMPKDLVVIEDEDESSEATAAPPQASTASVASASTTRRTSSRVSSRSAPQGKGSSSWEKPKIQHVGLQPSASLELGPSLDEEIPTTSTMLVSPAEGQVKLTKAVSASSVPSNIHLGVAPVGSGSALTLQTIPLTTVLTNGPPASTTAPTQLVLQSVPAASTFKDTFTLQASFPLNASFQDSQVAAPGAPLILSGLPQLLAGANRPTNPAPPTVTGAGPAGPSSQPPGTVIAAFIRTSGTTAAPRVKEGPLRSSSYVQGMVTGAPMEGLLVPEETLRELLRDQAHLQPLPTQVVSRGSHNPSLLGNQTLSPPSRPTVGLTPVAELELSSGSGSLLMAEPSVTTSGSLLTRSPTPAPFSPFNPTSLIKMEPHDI
Outline: as §1

ELK4 = target: T3, ELK4 (Homo sapiens, UniProt P28324-2 1-405); conditions: protein: recombinant; tags: N-terminal GST; dsDNA, one strand shown
T3 sequence: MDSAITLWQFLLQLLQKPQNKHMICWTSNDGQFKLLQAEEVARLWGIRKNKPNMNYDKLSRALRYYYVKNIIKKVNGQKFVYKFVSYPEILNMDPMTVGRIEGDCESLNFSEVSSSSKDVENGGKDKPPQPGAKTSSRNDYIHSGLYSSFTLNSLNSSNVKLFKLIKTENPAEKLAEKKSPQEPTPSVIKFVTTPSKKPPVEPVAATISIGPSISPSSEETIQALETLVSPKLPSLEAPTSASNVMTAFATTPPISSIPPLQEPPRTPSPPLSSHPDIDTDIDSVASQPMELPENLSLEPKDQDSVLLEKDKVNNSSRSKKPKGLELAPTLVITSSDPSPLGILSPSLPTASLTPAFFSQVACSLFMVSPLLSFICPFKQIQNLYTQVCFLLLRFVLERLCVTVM
Outline: as §1

ETV2 = target: T4, ETV2 (Homo sapiens, UniProt O00321 1-342); conditions: protein: recombinant; tags: N-terminal GST; dsDNA, one strand shown
T4 sequence: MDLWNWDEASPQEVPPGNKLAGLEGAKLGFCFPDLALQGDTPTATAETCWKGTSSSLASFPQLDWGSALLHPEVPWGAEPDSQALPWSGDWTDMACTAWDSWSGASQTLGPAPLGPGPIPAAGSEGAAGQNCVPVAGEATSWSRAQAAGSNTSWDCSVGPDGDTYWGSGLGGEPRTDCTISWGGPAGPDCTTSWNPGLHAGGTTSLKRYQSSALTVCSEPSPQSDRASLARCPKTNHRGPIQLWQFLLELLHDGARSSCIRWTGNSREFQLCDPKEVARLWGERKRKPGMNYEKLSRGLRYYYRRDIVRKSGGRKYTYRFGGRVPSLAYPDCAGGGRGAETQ
Outline: as §1

ELF3 = target: T5, ELF3 (Homo sapiens, UniProt P78545 1-371); conditions: protein: recombinant; tags: N-terminal GST; dsDNA, one strand shown
T5 sequence: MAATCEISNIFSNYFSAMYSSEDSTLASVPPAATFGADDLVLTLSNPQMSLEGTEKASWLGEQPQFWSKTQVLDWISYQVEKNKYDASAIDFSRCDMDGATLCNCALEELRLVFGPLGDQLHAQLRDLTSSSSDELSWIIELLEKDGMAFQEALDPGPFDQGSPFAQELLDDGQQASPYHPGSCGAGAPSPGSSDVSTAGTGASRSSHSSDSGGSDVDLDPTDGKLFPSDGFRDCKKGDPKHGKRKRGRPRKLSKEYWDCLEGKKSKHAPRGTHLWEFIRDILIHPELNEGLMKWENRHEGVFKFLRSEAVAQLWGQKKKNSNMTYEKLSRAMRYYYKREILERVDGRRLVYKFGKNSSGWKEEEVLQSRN
Outline: as §1

CRX = CRX (Homo sapiens, UniProt O43186 1-299); conditions: protein: recombinant; tags: N-terminal GST; dsDNA, one strand shown
Chain of CRX (O43186 whole entry): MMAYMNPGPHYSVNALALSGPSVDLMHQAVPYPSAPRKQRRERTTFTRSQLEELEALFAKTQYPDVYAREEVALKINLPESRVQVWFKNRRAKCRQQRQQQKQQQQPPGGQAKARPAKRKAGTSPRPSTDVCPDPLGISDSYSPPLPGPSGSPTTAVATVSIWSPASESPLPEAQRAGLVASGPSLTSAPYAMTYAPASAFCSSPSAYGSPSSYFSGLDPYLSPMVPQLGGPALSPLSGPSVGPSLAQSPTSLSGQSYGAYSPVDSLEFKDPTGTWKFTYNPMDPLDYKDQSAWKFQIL
Outline: as §1

ETV1 = ETV1 (Homo sapiens, UniProt P50549 1-477); conditions: protein: recombinant; tags: N-terminal GST; dsDNA, one strand shown
Chain of ETV1 (P50549 whole entry): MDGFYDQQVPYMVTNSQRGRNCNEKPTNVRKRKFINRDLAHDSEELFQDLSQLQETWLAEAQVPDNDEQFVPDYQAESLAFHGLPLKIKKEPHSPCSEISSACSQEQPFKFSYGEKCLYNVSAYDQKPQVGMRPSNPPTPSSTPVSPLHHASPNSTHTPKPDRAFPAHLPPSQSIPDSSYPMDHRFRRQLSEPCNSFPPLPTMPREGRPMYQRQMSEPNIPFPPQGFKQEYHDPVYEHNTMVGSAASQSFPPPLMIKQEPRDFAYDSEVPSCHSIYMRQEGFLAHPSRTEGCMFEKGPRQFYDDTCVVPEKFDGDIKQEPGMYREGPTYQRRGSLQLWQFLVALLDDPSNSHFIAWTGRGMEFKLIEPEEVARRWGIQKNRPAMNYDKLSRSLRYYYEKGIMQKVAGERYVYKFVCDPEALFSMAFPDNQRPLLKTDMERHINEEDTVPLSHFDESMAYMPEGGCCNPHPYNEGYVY
Outline: as §1

TTCACC
binding signal (FEV): 1.39 fold enrichment (6-mer frequency, TF over GST control)
binding signal (ETV5): 1.33 fold enrichment (6-mer frequency, TF over GST control)
binding signal (HSF1): 1.14 fold enrichment (6-mer frequency, TF over GST control)
binding signal (SPIC): 1.34 fold enrichment (6-mer frequency, TF over GST control)
binding signal (ELF4): 1.44 fold enrichment (6-mer frequency, TF over GST control)
binding signal (ELK4): 1.36 fold enrichment (6-mer frequency, TF over GST control)
binding signal (ETV2): 1.36 fold enrichment (6-mer frequency, TF over GST control)
binding signal (ELF3): 1.57 fold enrichment (6-mer frequency, TF over GST control)
binding signal (CRX): 1.17 fold enrichment (6-mer frequency, TF over GST control)
binding signal (ETV1): 1.4 fold enrichment (6-mer frequency, TF over GST control)

CCGAAG
binding signal (FEV): 1.04 fold enrichment (6-mer frequency, TF over GST control)
binding signal (ETV5): 1.02 fold enrichment (6-mer frequency, TF over GST control)
binding signal (HSF1): 1.35 fold enrichment (6-mer frequency, TF over GST control)
binding signal (SPIC): 1.23 fold enrichment (6-mer frequency, TF over GST control)
binding signal (ELF4): 1.05 fold enrichment (6-mer frequency, TF over GST control)
binding signal (ELK4): 1.2 fold enrichment (6-mer frequency, TF over GST control)
binding signal (ETV2): 1.31 fold enrichment (6-mer frequency, TF over GST control)
binding signal (ELF3): 1.02 fold enrichment (6-mer frequency, TF over GST control)
binding signal (CRX): 1.11 fold enrichment (6-mer frequency, TF over GST control)
binding signal (ETV1): 1.01 fold enrichment (6-mer frequency, TF over GST control)

TGTACT
binding signal (FEV): 1.41 fold enrichment (6-mer frequency, TF over GST control)
binding signal (ETV5): 1.34 fold enrichment (6-mer frequency, TF over GST control)
binding signal (HSF1): 1.18 fold enrichment (6-mer frequency, TF over GST control)
binding signal (SPIC): 1.18 fold enrichment (6-mer frequency, TF over GST control)
binding signal (ELF4): 1.29 fold enrichment (6-mer frequency, TF over GST control)
binding signal (ELK4): 1.2 fold enrichment (6-mer frequency, TF over GST control)
binding signal (ETV2): 1.3 fold enrichment (6-mer frequency, TF over GST control)
binding signal (ELF3): 1.23 fold enrichment (6-mer frequency, TF over GST control)
binding signal (CRX): 1.15 fold enrichment (6-mer frequency, TF over GST control)
binding signal (ETV1): 1.34 fold enrichment (6-mer frequency, TF over GST control)

TAACGA
binding signal (FEV): 1.08 fold enrichment (6-mer frequency, TF over GST control)
binding signal (ETV5): 1.06 fold enrichment (6-mer frequency, TF over GST control)
binding signal (HSF1): 1.23 fold enrichment (6-mer frequency, TF over GST control)
binding signal (SPIC): 1.1 fold enrichment (6-mer frequency, TF over GST control)
binding signal (ELF4): 1.12 fold enrichment (6-mer frequency, TF over GST control)
binding signal (ELK4): 1.09 fold enrichment (6-mer frequency, TF over GST control)
binding signal (ETV2): 1.04 fold enrichment (6-mer frequency, TF over GST control)
binding signal (ELF3): 1.02 fold enrichment (6-mer frequency, TF over GST control)
binding signal (CRX): 1.57 fold enrichment (6-mer frequency, TF over GST control)
binding signal (ETV1): 1.08 fold enrichment (6-mer frequency, TF over GST control)

TTCGAT
binding signal (FEV): 1.27 fold enrichment (6-mer frequency, TF over GST control)
binding signal (ETV5): 1.36 fold enrichment (6-mer frequency, TF over GST control)
binding signal (HSF1): 1.79 fold enrichment (6-mer frequency, TF over GST control)
binding signal (SPIC): 1.3 fold enrichment (6-mer frequency, TF over GST control)
binding signal (ELF4): 1.27 fold enrichment (6-mer frequency, TF over GST control)
binding signal (ELK4): 1.16 fold enrichment (6-mer frequency, TF over GST control)
binding signal (ETV2): 1.23 fold enrichment (6-mer frequency, TF over GST control)
binding signal (ELF3): 1.42 fold enrichment (6-mer frequency, TF over GST control)
binding signal (CRX): 1.56 fold enrichment (6-mer frequency, TF over GST control)
binding signal (ETV1): 1.34 fold enrichment (6-mer frequency, TF over GST control)

CCGCAC
binding signal (FEV): 1.42 fold enrichment (6-mer frequency, TF over GST control)
binding signal (ETV5): 1.4 fold enrichment (6-mer frequency, TF over GST control)
binding signal (HSF1): 1.13 fold enrichment (6-mer frequency, TF over GST control)
binding signal (SPIC): 1.27 fold enrichment (6-mer frequency, TF over GST control)
binding signal (ELF4): 1.5 fold enrichment (6-mer frequency, TF over GST control)
binding signal (ELK4): 1.3 fold enrichment (6-mer frequency, TF over GST control)
binding signal (ETV2): 1.39 fold enrichment (6-mer frequency, TF over GST control)
binding signal (ELF3): 1.39 fold enrichment (6-mer frequency, TF over GST control)
binding signal (CRX): 1.02 fold enrichment (6-mer frequency, TF over GST control)
binding signal (ETV1): 1.47 fold enrichment (6-mer frequency, TF over GST control)

CTTGTG
binding signal (FEV): 1.39 fold enrichment (6-mer frequency, TF over GST control)
binding signal (ETV5): 1.51 fold enrichment (6-mer frequency, TF over GST control)
binding signal (HSF1): 1.25 fold enrichment (6-mer frequency, TF over GST control)
binding signal (SPIC): 1.45 fold enrichment (6-mer frequency, TF over GST control)
binding signal (ELF4): 1.59 fold enrichment (6-mer frequency, TF over GST control)
binding signal (ELK4): 1.26 fold enrichment (6-mer frequency, TF over GST control)
binding signal (ETV2): 1.44 fold enrichment (6-mer frequency, TF over GST control)
binding signal (ELF3): 1.5 fold enrichment (6-mer frequency, TF over GST control)
binding signal (CRX): 1.25 fold enrichment (6-mer frequency, TF over GST control)
binding signal (ETV1): 1.44 fold enrichment (6-mer frequency, TF over GST control)

From PMC7862700, “An all-to-all approach to the identification of sequence-specific readers for epigenetic DNA modifications on cytosine”
